# Bioassay records deposited in PubChem BioAssay by National Center for Advancing Translational Sciences (NCATS).
# Compounds with a hit are over-represented: about 2.4% of the library has one in this group of screens.
# POLK inh: blocks human DNA polymerase kappa activity; 0.53% of 400,000 active; Potency, µM (top dose mostly 107 µM), without a hit: top-dose activity, negative = inhibition, hits mostly inhibitors; purified Pol kappa, fluorescent DNA synthesis assay, 10 min; AID 588579; Q9UBT6; note: % is set by controls: 0 for no effect and ±100 for the full control effect
#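 Readout: fluorescence, taken kinetically at 0 and 10 min. Conditions: 10 nM Pol kappa, 15 min RT compound preincubation, 50 nM substrate final. Controls: enzyme-free buffer wells.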
# Pol eta inh: inhibitors of human DNA polymerase eta | Q9Y253 | recombinant Pol eta, fluorescent DNA replication assay | Potency, µM (doses to about 114 µM), without a hit: at the highest dose activity change, negative = inhibition, most hits filed as inhibitors | 1.2% of 390,000 active | AID 588591; note: % is set by controls: 0 for no effect and ±100 for the full control effect
#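 Pol eta (10 nM) was preincubated with compounds for 15 min at room temperature, after which fluorescent replication substrate (50 nM final) was added to start the reaction. Fluorescence was read kinetically at 0 and 10 min.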
# Pol beta inh: inhibitors of human DNA polymerase beta | Pol beta primer extension/strand displacement, fluorescence kinetic | Potency, µM (top dose mostly 114 µM), for the others: at the top dose activity change, negative = inhibition, most hits filed as inhibitors | 1.3% of 340,000 active; note: % is set by controls: 0 for no effect and ±100 for the full control effect
#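 Pol beta (10 nM) and compounds were preincubated 15 min at room temperature, then 50 nM substrate (final) started primer extension/strand displacement. Reads were taken at 0 and 10 min; concentration-response data were fitted to a four-parameter Hill equation.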
# WRN helicase inh: blocks human WRN helicase | 0.46% of 360,000 active | Potency, µM (top dose mostly 114 µM), for the others: at the top dose activity change, negative = inhibition, actives largely listed as inhibitors | WRN helicase unwinding, fluorescent forked duplex, kinetic | Q14191; note: % is set by controls: 0 for no effect and ±100 for the full control effect; nearly all actives have a fitted effect of over 55% in size
#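 WRN at 20 nM final preincubated with compound 15 min at room temperature; reaction started with 100 nM fluorophore/quencher forked duplex oligonucleotide and 2 mM ATP final. Unwinding followed kinetically by red fluorescence (ex 525, em 598 nm).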
# Pol iota inh: inhibitors of human DNA polymerase iota | Q9UNA4 | Pol iota fluorescent replication assay, 10 min | Potency, µM (highest dose often 115 µM), inactives show at the highest dose activity, negative = inhibition, usual class: inhibitors | 1% of 390,000 active
#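 Pol iota at 10 nM preincubated 15 min with compounds at room temperature; reaction started with fluorescent substrate, 50 nM final. Fluorescence read kinetically at 0 and 10 min; buffer-only wells as negative control.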
# FEN1 inh: inhibitors of human flap endonuclease 1; P39748; Recombinant FEN1 flap cleavage, fluorescence, 15 min; Potency, µM (top dose mostly 114 µM), without a hit: at the highest dose activity change, negative = inhibition, usual class: inhibitors; 0.35% of 390,000 active; AID 588795; note: % is set by controls: 0 for no effect and ±100 for the full control effect; nearly all actives have a fitted effect of over 65% in size
# Target sequence (P39748 whole entry, looked up): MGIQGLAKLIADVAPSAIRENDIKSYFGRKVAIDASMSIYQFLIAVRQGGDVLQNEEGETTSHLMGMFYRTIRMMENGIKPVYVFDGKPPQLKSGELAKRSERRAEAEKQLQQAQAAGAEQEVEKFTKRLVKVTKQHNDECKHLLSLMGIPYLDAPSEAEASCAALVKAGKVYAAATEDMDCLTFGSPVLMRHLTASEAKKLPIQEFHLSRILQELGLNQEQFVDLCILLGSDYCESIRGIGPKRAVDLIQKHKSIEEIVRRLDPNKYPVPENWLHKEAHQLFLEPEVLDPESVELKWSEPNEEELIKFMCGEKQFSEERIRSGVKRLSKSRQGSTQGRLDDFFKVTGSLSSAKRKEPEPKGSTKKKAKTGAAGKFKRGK
#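 Nuclease activity of 10 nM FEN1 was measured after 15 min of room-temperature exposure to titrated compounds, by adding 50 nM flap substrate and reading plates at 0 and 15 min.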
# * marks the source's active call; other numbers are inactive results; u = inconclusive; x = no result given; ! = a repeat was not active; [ ] = remark or other dose. Calls come from the whole dose curve; as a rule, active = well fitted curve in the direction sought with a large enough effect; inconclusive = small, poorly fitted or top-dose-only effect, or another doubt; inactive = no such curve, though single readings can be large; an effect the other way counts as inactive or inconclusive. Potency is the fitted concentration of half-maximal effect.
SMILES,POLK inh,Pol eta inh,Pol beta inh,WRN helicase inh,Pol iota inh,FEN1 inh
Cc1cccc(N2CCN(C(=O)c3noc4c3COc3ccc(C)cc3-4)CC2C)c1 (configuration not stated),u,-13.1%,2.3%,-1.8%,50.1µM*!,-9.7%
Cc1ccc(C(=O)CSc2nnc(-c3ccco3)n2C)cc1,-18.7%,-3.5%,59.6%,u,21.3%,1.1%
O=C(N/N=C/c1cccs1)c1cc(-c2ccc(Cl)s2)[nH]n1,-25.6%,u,44.7µM*,-5.3%[11.6 µM],u,-3.0%
CN(c1ccc(Cl)cc1)c1cc(=O)n(C)c2ccccc12,-7.5%,-10.1%,-28.9%,-1.3%,5.8%,u
COC(=O)c1ccc2c(c1)SC1=C(CCCC1=O)N2,-17.1%,-15.2%,-0.1%,79.4µM*,-23.4%,-8.9%
CCN(c1ccccc1)S(=O)(=O)c1ccc(C(=O)N2CCN(c3ccccc3F)CC2)cc1,x,-21.4%,x,-5.0%,x,x
CN(C)c1ccc(/C=C2\SC(=O)N(CCc3nnc(N)s3)C2=O)cc1,-18.4%,-11.3%,u,-12.4%,50.1µM*,2.1%
CN(C)/C=C1/C(=O)N(c2ccc([N+](=O)[O-])cc2)N=C1c1ccccc1,x,x,23.3%,x,x,x
Cc1ccccc1NC(=O)CCS(=O)(=O)c1ccc(Br)s1,u,u,35.5µM*,-21.1%,u,-4.6%
Cc1ccc(CSCC(Nc2ccc(C(=O)O)cc2[N+](=O)[O-])C(=O)O)cc1 (configuration not stated),-3.9%[60.1 µM],-2.7%,27.2%,-5.0%,1.3%,-1.3%
CN1C(=O)S/C(=C/c2cccn2-c2cccc(C(=O)O)c2)C1=O,-31.9%,50.1µM*,u,-6.3%[11.6 µM],u,-21.7%
O=C(Nc1ccccc1F)c1ccc2c(Cl)c3c(nc2c1)CCC3,-1.2%,-8.4%,1.1%,x,-2.9%,-17.9%
COC(=O)/C(C(C)=O)=C(\C=C\N(C)C)N(C)C,-3.1%,-8.3%,17.4%,-7.9%,23.6%,-0.1%
CCCc1cc(=O)[nH]c(Nc2ccccc2O)n1,-27.2%,-17.7%,-2.7%,x,-0.4%,-6.7%
COc1ccc(-c2oc3ncn4nc(-c5ccccc5O)nc4c3c2-c2ccc(OC)cc2)cc1,-3.6%,-21.8%,7.7%,x,14.9%,-4.1%
COc1cccc(OCC(=O)NNC(=O)c2ccc(-c3ccccc3)cc2)c1,-13.6%,-15.5%,79.4µM*,-10.3%,u,10.2%
O=C(OCc1cc(=O)n2nc(-c3cccs3)sc2n1)c1cccc(F)c1,-2.7%,u,17.8µM*,x,u,11.7%
O=c1[nH]c(CN2CCCCC2)ccc1O,x,u,x,-3.3%,x,x
CCn1c(SCC(=O)c2ccccc2)nnc1-c1cccc(Cl)c1,4.8%,-5.5%,17.9%,x,6.2%,-9.9%
CCOc1cc(/C=N/Nc2nnc(C)n2N)ccc1O,-17.7%,-5.3%,-24.0%,17.3%,8.91µM*,-21.1%
Nc1ccc2nc(-c3ccc(-c4nc5ccc(N)cc5[nH]4)cc3)[nH]c2c1,50.1µM*,-18.6%,-15.2%,-26.6%[11.6 µM],u,u
O=C(CCn1cnc2ccccc2c1=O)NCc1ccccc1,-6.4%[60.1 µM],u,20µM*,x,-4.6%,13.7%
CC(C)(C)c1ccc(-c2nc(SCCOc3ccc(Cl)cc3)n3[nH]c(=O)cc3n2)cc1,-19.3%,50.1µM*,u,x,10.7%,-17.4%
Cc1ccc(-c2nnn3c2nc(NCCc2ccc(S(N)(=O)=O)cc2)c2ccccc23)cc1,2.4%,-29.3%,5.01µM*,-22.3%,85.4%,-0.5%
COc1cccc(CNC(=O)CCn2cnc3ccccc3c2=O)c1,-4.6%[60.1 µM],-10.0%,14.1µM*,x,u,-7.3%
SMILES,POLK inh,Pol eta inh,Pol beta inh,WRN helicase inh,Pol iota inh,FEN1 inh
O=C(O)COc1ccc(/C=C/C(=O)c2ccc(C3CCCCC3)cc2)cc1,-6.2%,39.8µM*,u,u,u,0.1%
CC(C)OC(=O)C1Cc2ccccc2CN1S(=O)(=O)c1cccs1 (configuration not stated),-30.6%,u,31.6µM*,-2.0%[11.6 µM],u,5.5%
CC(=O)N1N=C(c2ccc(Cl)cc2)CC1c1ccco1 (configuration not stated),-11.5%,-1.1%,0.3%,1.1%,17.0%,-0.2%
Cc1ccc(OCCCSc2nc(-c3ccc(C(C)(C)C)cc3)nc3cc(=O)[nH]n23)cc1C,-19.8%,44.7µM*,u,x,0.8%,u
CN1CCC(C)(C(=O)Nc2cccc(Oc3ccccc3)c2)C1 (configuration not stated),x,x,x,6.7%,x,x
Cc1ccc(C)c(NS(=O)(=O)c2ccc3[nH]c(=O)oc3c2)c1,u,31.6µM*,31.6µM*,-19.7%,u,-6.3%
C=C(CO)C1Cc2cc(C(C)=O)ccc2O1 (configuration not stated),u,20µM*,u,-33.3%,u,u
O=C(O)COc1ccc2c(c1)O/C(=C\c1cccs1)C2=O,-3.9%,u,1.2%,-24.8%,48.3%,7.8%
CN(Cc1ccccc1)S(=O)(=O)c1ccc2[nH]c(=O)ccc2c1,-17.4%,-8.5%,31.6µM*,-4.6%,u,-8.0%
COCCOC(=O)c1c(C)oc2ccc(NS(=O)(=O)c3ccc(C(=O)O)cc3)cc12,-21.7%,11.2µM*,35.5µM*,-28.2%[57.1 µM],-16.7%,-5.2%
CC(C)[C@@H]1CC2=C(C(=O)OC(C)(C)O2)[C@H](CCc2ccccc2)O1,x,x,x,-3.6%,x,x
CC(C)(C)c1ccc(OCCSc2nc(-c3cccs3)nc3cc(=O)[nH]n23)cc1,u,u,31.6µM*,x,25.1%,-21.3%
O=C(O)CCc1ccc(-c2ccc(Cl)cc2)n1CC(=O)O,-9.1%,50.1µM*,u,-11.7%,u,3.8%
Cc1ccc(/C=c2/sc3nnc(-c4ccccc4Cl)n3c2=O)o1,-28.7%,14.1µM*,39.8µM*,u,u,-9.3%
O=C(O)CCc1ccc(-c2cccs2)n1Cc1ccco1,-8.3%,u,50.1µM*,-4.4%[11.6 µM],u,-2.2%
Cn1c(SCC(=O)Nc2ccc(Br)cn2)nnc1C1CC1,-41.8%,79.4µM*,u,-1.4%,u,10.8%
